Source: PubChem
The list is not random: actives were taken first. Their share in the collection is about 2.6%.
TROY signal inh – inhibitors of TROY-dependent NF-kB signaling; Q293 LMP1-TROYcd NF-kB luciferase reporter, 4 h; AID 1347056; inhibition, % at 10 µM; hit rate 0.98% among 360,000;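 active means compounds whose plate-normalised and pattern-corrected inhibition of the luciferase reporter signal at the single screening dose is 50% or more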
LGR2 inh – blocks bursicon-induced cAMP signaling via Drosophila LGR2; HEK293 LGR2, CRE-luciferase, bursicon-stimulated, 4 h; hit rate 0.35% among 380,000; AID 720647; inhibition, % at 9.99 µM;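 active means drop in luminescence signal, shown as inhibition above about 50% in the replicate tests, limit read from the data, passing the limit was not always enough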;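 further: agonist challenge used bursicon conditioned medium at about half maximal strength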
TWEAK Fn14 block – TWEAK-Fn14 signaling inhibition. hit rate 2% among 360,000. TWEAK-stimulated Fn14 reporter cells, luciferase luminescence, 8 h. inhibition, % at 10 µM; in the data active means inhibition above about 50%
EBV LMP1 NFkB – reduces LMP1-driven NF-kappaB luciferase signal; LMP1-induced NF-kappaB luciferase reporter cells, luminescence; inhibition, % at 12.5 µM; hit rate 0.69% among 350,000; AID 504558; in the data active means inhibition above about 41%;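 further: 0% = neutral control wells and 100% = reference inhibitor control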
EWS-Fli block – blocks EWS/Fli oncoprotein-driven transcription | hit rate 0.67% among 350,000 | AID 651661 | inhibition, % at 12.6 µM | A673 NR0B1-luciferase reporter, viability-normalised;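 active means mean inhibition of at least 50% after viability correction, with every replicate also passing that limit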;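 further: firefly luciferase signal divided by Alamar Blue viability fluorescence both relative to DMSO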
* marks the source's active call; other numbers are inactive results; ? = inconclusive; . = not tested or not shown.

SMILES	TROY signal inh	LGR2 inh	TWEAK Fn14 block	EBV LMP1 NFkB	EWS-Fli block
Cc1nc2ccccc2n1C1CCN(Cc2nnnn2CCc2ccccc2)CC1	-4.1	.	-43.7	46.9*	.
O=C(O)[C@@H]1[C@@H](CO)[C@@H]2Cn3c(ccc(-c4ccccc4)c3=O)[C@H]1N2C(=O)C1CCCCC1	.	-0.7	.	.	2.4
O=C(O)[C@@H]1[C@@H](CO)[C@@H]2Cn3c(cccc3=O)[C@H]1N2C(=O)c1ccccc1	.	27.1	.	.	-3.2
O=C(Cc1ccncc1)N1CCCCN2[C@H](C1)[C@@H](c1ccc(C#CC3(O)CCCC3)cc1)[C@@H]2CO	.	-6.1	.	.	.
CC1=CC2OC3CC4OC(=O)C=CC=CC(=O)OCCC(C)C(O)C(=O)OCC2(CC1)C4(C)C31CO1 (stereo unspecified)	85.0*	.	101.4*	81.7*	18.8
CNc1cc(Cl)c2nonc2c1[N+](=O)[O-]	88.9*	104.2*	-1.6	22.8	31.2
Cc1ccc(N2C(=O)NC(=O)/C(=C\C=C\c3ccco3)C2=O)cc1C	9.6	6.7	14.4	-33.3	71.7*
CCN(CC)C(=O)c1ccc(NC(=O)c2cccc(C(F)(F)F)c2)cc1	-34.4	-10.2	-9.1	-2.9	-7.0
O=C(Nc1ccncc1)c1cccn(Cc2ccccc2)c1=O	-5.2	-15.8	50.0*	18.9	6.0
Cc1ccc(OCCOc2cccc(C=C3C(=O)NC(=O)NC3=O)c2)c(C)c1	-69.6	76.7*	88.8*	45.0*	?
O=C(CCCc1ccc(N(CCCl)CCCl)cc1)NCc1ccccc1	12.5	-1.8	2.5	42.1*	28.5
C=C1C(=O)OC2CC(C)C3C=CC(=O)C3(C)C(O)C12 (stereo unspecified)	25.9	.	102.0*	92.8*	.
CNC(=O)Oc1ccc(-c2cn3cc(C)ccc3n2)cc1	33.4	.	64.5*	64.2*	70.3*
O=c1[nH]c(O)c(/C=C2/C=CC(c3cc(Cl)ccc3Cl)=N2)c(=O)[nH]1	84.5*	-57.4	44.9	6.1	12.7
N=Cc1c(O)n(-c2ccc(C34CC5CC(CC(C5)C3)C4)cc2)c(=O)[nH]c1=O	53.5*	8.4	67.5*	0.0	.
COc1ccc(S(=O)(=O)NC(CC(=O)N2CCC3(CC2)OCCO3)c2ccco2)cc1 (stereo unspecified)	15.1	.	90.4*	-3.5	.
C[C@H](CO)N1C[C@H](C)[C@H](CN(C)C(=O)Oc2ccccc2)OCc2ccccc2-c2c(n(C)c3ccccc23)C1=O	.	3.3	.	.	2.3
COC1=C[C@@H]2C3=C([C@@H]2C1=O)[C@@H](NC(C)=O)CCc1cc(OC)c(OC)c(OC)c13	-6.4	.	-5.8	-5.7	-1.6
CCCCCn1c(=O)c(C(=O)Nc2ccccc2S(N)(=O)=O)c(O)c2ccccc21	36.2	26.4	59.0*	22.9	16.4
c1cc(-c2ccc(C3[C@H]4CNC[C@@H]3N4CC3CC3)cc2)ccn1 (stereo partly specified)	.	-11.1	.	.	-2.8
O=C(O)[C@@H]1[C@@H](CO)[C@@H]2Cn3c(ccc(-c4ccccc4)c3=O)[C@H]1N2S(=O)(=O)c1ccccc1F	.	0.8	.	.	-7.0
COC(=O)[C@H]1[C@H](CO)[C@H]2Cn3c(ccc(-c4ccccc4)c3=O)[C@@H]1N2C(=O)c1ccccc1F	.	9.8	.	.	-0.4
CN(C)c1ccc(/C=C/C=C2/C(=O)NC(=O)N(c3ccccc3)C2=O)cc1	4.8	.	92.2*	-54.2	57.2*
CCCC[C@@H](C)C[C@@H](C)C(=O)N(C)[C@@H](CC(C)C)C(=O)N[C@H](C(=O)N(C)[C@H](C(=O)N1C[C@@H](O)C[C@H]1C(=O)N1C(=O)C=C[C@@H]1C)C(C)C)C(C)OC(C)=O (stereo partly specified)	-22.3	.	51.5*	3.9	.
CCCN1[C@@H]2c3ccc(-c4ccc(F)cc4)c(=O)n3C[C@H]1[C@H](CO)[C@H]2C(=O)OC	.	-9.2	.	.	-3.6
SMILES	TROY signal inh	LGR2 inh	TWEAK Fn14 block	EBV LMP1 NFkB	EWS-Fli block
COc1cccc(-c2ccc([C@H]3[C@H](CO)N4CCCCN(C(=O)Cc5ccncc5)C[C@@H]34)cc2)c1	.	0.1	.	.	.
CCCCn1c(=O)c(C(=O)NCc2ccncc2)c(O)c2ccccc21	22.6	.	56.2*	-1.9	.
Oc1c(Br)c(Br)c(Br)c(Br)c1Br	71.2*	.	1.6	7.5	.
CCN1[C@@H]2c3ccc(-c4cccc(C(=O)N(C)C)c4)c(=O)n3C[C@H]1[C@H](CO)[C@H]2C(=O)OC	.	0.2	.	.	-2.2
COC(=O)[C@H]1[C@H](CO)[C@H]2Cn3c(ccc(-c4ccccc4)c3=O)[C@@H]1N2CC1CCCCC1	.	-2.8	.	.	13.7
Oc1c(Br)cc(Br)cc1Br	14.4	1.1	6.2	3.8	-1.5
Cc1ccccc1-c1ccc([C@@H]2[C@H]3CN(C(=O)Cc4ccccn4)CCCCN3[C@H]2CO)cc1	.	4.8	.	.	-6.2
C[C@]12CC[C@H]3[C@@H](CCC4=CC(=O)CC[C@@H]43)[C@@H]1CC[C@@H]2O	14.2	13.8	-4.3	-9.4	13.6
Cc1ccc(C(=O)C2CN3CCC2CC3)cc1 (stereo unspecified)	.	.	84.4*	2.5	.
CCC(COC(=O)NC)NC(=O)Oc1cccc(C)c1 (stereo unspecified)	7.0	-2.6	33.2	0.0	.
CCN1[C@@H]2Cn3c(ccc(-c4cccc(C(=O)N(C)C)c4)c3=O)[C@H]1[C@@H](C(=O)OC)[C@@H]2CO	.	-2.3	.	.	-1.3
C/C=C/c1ccc(C2[C@@H]3CN(C(=O)C4CC4)C[C@H]2N3)cc1 (stereo partly specified)	.	21.4	.	.	5.5
CC(=O)NC(Cc1ccc(N(CCCl)CCCl)cc1)C(=O)NC(C(=O)O)C(C)C (stereo unspecified)	-8.8	8.5	7.8	1.5	0.5
Cc1cccc(N2C(=O)NC(=O)/C(=C\C=C\c3ccco3)C2=O)c1	4.3	14.9	-12.6	-21.5	67.4*
COc1cc2c(cc1OC)CN(c1ccc([N+](=O)[O-])c(C(F)(F)F)c1)CC2	19.4	93.4*	74.5*	8.0	0.8
C=C1C(=O)O[C@H]2[C@H]1[C@H](OC(=O)CC(=O)O[C@@H]1C[C@@H](C)[C@@H]3C=CC(=O)[C@@]3(C)[C@H]3OC(=O)C(=C)[C@H]13)C[C@@H](C)[C@H]1C=CC(=O)[C@]12C	-15.3	-7.3	17.5	-6.9	4.3
CC1CCC/C=C/C2CC(O)CC2C(O)/C=C/C(=O)O1 (stereo unspecified)	-54.5	.	76.0*	-171.8	.
CCCCn1c(=O)c(C(=O)Nc2ccccc2S(N)(=O)=O)c(O)c2ccccc21	8.0	.	14.8	3.5	.
